A number with no mark means an inactive call. Inconclusive results are not listed. Calls of active or inactive are those of the source. Unless noted, the call rests on the fitted dose curve; in most records, active means well fitted curve in either direction with a large enough effect (not every such curve was filed as active); inconclusive means small, poorly fitted or top-dose-only effect, or another doubt; inactive means flat fitted curve, though single readings scatter.
How the values were obtained:
[1] = target: Lysosomal acid glucosylceramidase (Homo sapiens) (UniProt P04062); experiment: Glucocerebrosidase-p2 (AID 348; in the data active means potency below about 10 µM; further: potency means the concentration at half of the fitted maximal effect); conditions: purified GBA, blue fluorogenic substrate, 40 min
Procedure, shortened: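 Compounds titrated from 0.6 nM upwards against 0.2 nM enzyme in pH 5.9 citric acid/KH2PO4, taurocholate, tween-20; blue fluorogenic substrate 80 uM, 40 min room temperature, stopped and read Ex 365/Em 440 for AC50.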

[2] = AP1 Signaling Pathway (AID 357); conditions: ME-180 AP-1-bla reporter, EGF-induced, beta-lactamase ratio, 5 h; at 7.69 µM (top of the series) unless noted; further: on the % scale 0 is the no-effect control and ±100 the full control effect
Procedure, shortened: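 AP-1-bla ME-180 cells with beta-lactamase reporter under AP-1 response element, stimulated with EC50 EGF; compounds titrated, 5 hours at 37 degrees Celsius. CCF4 read at 460/530 nm ratio; positive and negative modulators judged by AC50.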

[3] = target: Cytochrome P450 1A2 (Homo sapiens) (UniProt P05177); experiment: p450-cyp1a2 (AID 410; calls by dose curve; further: potency means the concentration at half of the fitted maximal effect;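 on activity change, negative = inhibition: -100% = full effect of reference inhibitor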); conditions: recombinant CYP1A2, luciferin-ME demethylation, luminescence; series mostly up to 57 µM
Procedure, shortened: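 Inhibition was calculated relative to 57 uM furafylline (full inhibition). The reaction used human CYP1A2 at 20nM with Luciferin-ME at its Km, 100uM, driven by an NADPH-regenerating system for 60 min at room temperature.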

[4] = NFAT Signaling Pathway (AID 444); conditions: Jurkat NFAT-bla M1, carbachol, beta-lactamase ratio, 5 h; at 7.69 µM (top of the series) unless noted;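 further: carbachol stimulus at about its EC50 of 1 µM final; on the % scale 0 is the no-effect control and ±100 the full control effect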
Procedure, shortened: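 Jurkat cells with NFAT-driven β-lactamase reporter and co-expressed M1 receptor, stimulated with carbachol (final 1 uM, ~EC50), compound titration, 5 h at 37 °C. CCF4 loaded 1 h at RT; 460/530 nm ratio gave %activity and AC50.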

[5] = Stat Signaling Pathway (AID 446); conditions: ME-180 SIE beta-lactamase reporter, IL-6 stimulated, 5 h; at 7.69 µM (top of the series) unless noted;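 further: ME-180 cervical cancer cells given 40 pM IL-6 alongside compound; SIE-controlled beta-lactamase reporter measured as 460/530 nm FRET emission ratio; on the % scale 0 is the no-effect control and ±100 the full control effect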
Procedure, shortened: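 ME-180 cells carrying a SIE-driven beta-lactamase reporter are stimulated with 40 pM IL-6 for 5 h at 37C in the presence of compound. The 460/530 nm FRET substrate ratio is read after 2.5 h at RT. Data are normalised to 300 pM IL-6 and to 125 nM JAK inhibitor controls.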

[6] = target: Glucocorticoid receptor (Homo sapiens) (UniProt P04150); experiment: GR-GFP Redistribution (AID 450;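 active means compounds whose dose series gives a full or clear partial fitted curve of increased nuclear translocation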; further: potency means the concentration at half of the fitted maximal effect); conditions: U2OS GR-GFP nuclear translocation, laser cytometry, 2 h
[7] = target: Glucocorticoid receptor (Homo sapiens) (UniProt P04150); experiment: GR-EFC Redistribution (AID 451; calls by dose curve; further: potency means the concentration at half of the fitted maximal effect); conditions: CHO-K1 GR-EFC translocation, beta-gal luminescence, 2 h
Procedure, shortened: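 CHO-K1 cells expressing nuclear EA and GR-ED fragments of b-gal; compounds titrated up to 46 uM final, 2 h at 37 C. GR nuclear translocation read as complemented b-gal luminescence after 1 h RT detection.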

[8] = target: Mitogen-activated protein kinase 10 (Mus musculus) (UniProt Q61831); experiment: JNK3 AlphaScreen Assay (AID 530); conditions: JNK3 lysate, c-Jun phosphorylation; series mostly up to 57.1 µM;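 further: kinase came from lysate of stimulated human HepG2 cells; signal reports phosphorylation of biotinylated GST-cJun 1-79 at Ser73 with 10 µM ATP; on the % scale 0 is the no-effect control and ±100 the full control effect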
Procedure, shortened: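 qHTS format: compounds tested as titrations against IL-1beta/TNF-alpha-activated HepG2 lysate JNK3 with biotin-GST-cJun substrate and 10 uM ATP at room temperature. Loss of anti-phospho-cJun AlphaScreen signal indicates inhibition.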

[9] = target: 3',5'-cyclic-AMP phosphodiesterase 4B (Homo sapiens) (UniProt Q07343); experiment: qHTS Assay for Inhibitors of PDE-IV (AID 607; active means well fitted activation curve with a large enough effect in the main read-out, with a control signal flat, not every such curve was filed as active; further: % of control where 0% means no effect); conditions: HEK293 ACTOne CNG channel cells, membrane potential fluorescence; series mostly up to 22.9 µM
Procedure, shortened: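 HEK293 ACTOne cells with CNG channel (1000/well), endogenous PDE4; membrane potential dye, compounds up to 22.9 uM final. Fluorescence Ex 535/Em 590; RO 20-1724 (100 uM final) as reference.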

[10] = target: Cytochrome P450 2C9 (Homo sapiens) (UniProt P11712); experiment: qHTS Assay for Inhibitors and Substrates of Cytochrome P450 2C9 (AID 883; active means well fitted curve in the direction sought with a large enough effect; an effect the other way counts as inactive or inconclusive; further: potency means the concentration at half of the fitted maximal effect; nearly all actives have a fitted effect of over 60% in size); conditions: recombinant CYP2C9, luciferin-H luminescence, 60 min; series mostly up to 57.1 µM
Procedure, shortened: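 10nM CYP2C9 + 100uM Luciferin-H (=KM), 25mM KPO4; cpd 10 min 37C; NADPH regen, 60 min 37C; stop/detect with P450 Glo-Buffer 20 min; luminescence. Norm. to 57uM sulphaphenazole as full inhibition.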

[11] = target: Cytochrome P450 3A4 (Homo sapiens) (UniProt P08684); experiment: qHTS Assay for Inhibitors and Substrates of Cytochrome P450 3A4 (AID 884; active means well fitted curve in the direction sought with a large enough effect; an effect the other way counts as inactive or inconclusive; further: potency means the concentration at half of the fitted maximal effect; nearly all actives have a fitted effect of over 50% in size); conditions: recombinant CYP3A4, Luciferin-PPXE luminescence; series mostly up to 57.1 µM
Procedure, shortened: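 20 nM human CYP3A4 with 25 uM Luciferin-PPXE (at KM) in 200 mM KPO4, preincubated 10 min with compound; NADPH regeneration started a 60 min RT reaction. Luciferin detected by luminescence, normalized to 57 uM ketoconazole as full inhibition.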

[12] = target: Cytochrome P450 3A4 (Homo sapiens) (UniProt P08684); experiment: qHTS Assay for Activators of Cytochrome P450 3A4 (AID 885; active means well fitted curve in the direction sought with a large enough effect; an effect the other way counts as inactive or inconclusive; further: nearly all actives have a fitted effect of over 65% in size); conditions: recombinant CYP3A4, Luciferin-PPXE luminescence, 60 min; series mostly up to 57.1 µM
Procedure, shortened: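 Human CYP3A4 (20 nM) with Luciferin-PPXE at 25 uM (its KM) in 200 mM KPO4; 10 min compound preincubation, then NADPH regeneration and 60 min reaction at RT. Luciferin read by luminescence; normalized to 57 uM ketoconazole full inhibition.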

[13] = qHTS Assay for Identification of Small Molecule Agonists for Hypoxia Response Element Signaling Pathway (AID 914; active means well fitted activation curve with a large enough effect in the signal ratio, with a control signal flat, not every such curve was filed as active; the % refers to the signal ratio; further: potency means the concentration at half of the fitted maximal effect; on activation: % of control where 0% means no effect); conditions: ME-180 (cervical carcinoma) HRE-bla reporter, beta-lactamase ratio, CoCl2, 17 h; activation: hits give high values
Procedure, shortened: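 Positive modulation of EC50 CoCl2-induced hypoxia response element signaling is measured in ME-180 cells with a beta-lactamase reporter. Compounds are titrated, incubation runs 17 hours, and %Activity derives from the blue/green ratio.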

[14] = Primary qHTS for small molecule stabilizers of the endoplasmic reticulum resident proteome: Secreted ER Calcium Modulated Protein (SERCaMP) assay (AID 1508630; active means well fitted curve in the direction sought with a large enough effect; an effect the other way counts as inactive or inconclusive; further: on the % scale 0 is the no-effect control and ±100 the full control effect); conditions: SH-SY5Y GLuc-SERCaMP (Gaussia luciferase released on ER calcium loss) secretion, thapsigargin, luminescence; series mostly up to 38.4 µM
Procedure, shortened: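 GLuc-SERCaMP-expressing SH-SY5Y cells, pretreated 16 h with compound, are challenged with thapsigargin to empty ER calcium stores; after 4 h, coelenterazine is added directly to the medium and luminescence is imaged.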

[15] = target: Cytochrome P450 2C19 (Homo sapiens) (UniProt P33261); experiment: qHTS Assay for Inhibitors and Substrates of Cytochrome P450 2C19 (AID 899; active means well fitted curve in the direction sought with a large enough effect; an effect the other way counts as inactive or inconclusive; further: potency means the concentration at half of the fitted maximal effect; nearly all actives have a fitted effect of over 60% in size); conditions: recombinant CYP2C19, luciferin-H EGE luminescence; series mostly up to 57.1 µM
Procedure, shortened: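 Luminescent read-out of luciferin formed from Luciferin-H EGE (10uM, equal to KM). Enzyme 5nM in 50mM KPO4; compound added, 10 min at 37C, then NADPH regenerating system for 60 min at 37C. Full inhibition defined by 57uM ketoconazole.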

[16] = Confirmation and Secondary Assay for Modulators of Hemoglobin Beta Chain Splicing at IVS2 705 locus (AID 930; active means well fitted curve in the direction sought with a large enough effect; an effect the other way counts as inactive or inconclusive;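 further: HeLa cells stably expressing the EGFP-705 splicing reporter; GFP fluorescence per well restored by corrected splicing of the IVS2-705 intron in EGFP; % of control where 0% means no effect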); conditions: HeLa EGFP-705 splicing reporter, GFP fluorescence, 48 h; series mostly up to 38.3 µM
Procedure, shortened: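 First, HeLa EGFP-705 cells are seeded at 500/well in Optimem with 2% FCS and left overnight. Next, compound or DMSO is added for 2 days. Finally wells are laser-scanned and total peak GFP intensity scored.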

Cytochrome P450 1A2 (Homo sapiens), sequence (P05177 whole entry, looked up): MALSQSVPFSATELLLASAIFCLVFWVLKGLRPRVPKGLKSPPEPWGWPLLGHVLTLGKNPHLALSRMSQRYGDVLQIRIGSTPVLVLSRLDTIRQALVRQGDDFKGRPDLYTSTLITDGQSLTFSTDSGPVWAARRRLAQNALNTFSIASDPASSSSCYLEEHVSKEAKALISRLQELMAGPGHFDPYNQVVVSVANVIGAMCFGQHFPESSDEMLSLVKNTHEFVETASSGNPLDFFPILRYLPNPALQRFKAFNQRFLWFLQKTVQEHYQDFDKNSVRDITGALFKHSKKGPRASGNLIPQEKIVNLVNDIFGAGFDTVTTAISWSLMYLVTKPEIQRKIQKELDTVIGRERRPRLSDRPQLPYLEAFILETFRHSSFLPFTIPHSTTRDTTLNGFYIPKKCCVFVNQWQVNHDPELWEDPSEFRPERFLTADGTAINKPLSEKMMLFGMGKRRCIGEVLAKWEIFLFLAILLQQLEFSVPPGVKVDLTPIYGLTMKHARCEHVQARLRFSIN
Glucocorticoid receptor (Homo sapiens), sequence (P04150 whole entry, looked up, the tested form may be a part): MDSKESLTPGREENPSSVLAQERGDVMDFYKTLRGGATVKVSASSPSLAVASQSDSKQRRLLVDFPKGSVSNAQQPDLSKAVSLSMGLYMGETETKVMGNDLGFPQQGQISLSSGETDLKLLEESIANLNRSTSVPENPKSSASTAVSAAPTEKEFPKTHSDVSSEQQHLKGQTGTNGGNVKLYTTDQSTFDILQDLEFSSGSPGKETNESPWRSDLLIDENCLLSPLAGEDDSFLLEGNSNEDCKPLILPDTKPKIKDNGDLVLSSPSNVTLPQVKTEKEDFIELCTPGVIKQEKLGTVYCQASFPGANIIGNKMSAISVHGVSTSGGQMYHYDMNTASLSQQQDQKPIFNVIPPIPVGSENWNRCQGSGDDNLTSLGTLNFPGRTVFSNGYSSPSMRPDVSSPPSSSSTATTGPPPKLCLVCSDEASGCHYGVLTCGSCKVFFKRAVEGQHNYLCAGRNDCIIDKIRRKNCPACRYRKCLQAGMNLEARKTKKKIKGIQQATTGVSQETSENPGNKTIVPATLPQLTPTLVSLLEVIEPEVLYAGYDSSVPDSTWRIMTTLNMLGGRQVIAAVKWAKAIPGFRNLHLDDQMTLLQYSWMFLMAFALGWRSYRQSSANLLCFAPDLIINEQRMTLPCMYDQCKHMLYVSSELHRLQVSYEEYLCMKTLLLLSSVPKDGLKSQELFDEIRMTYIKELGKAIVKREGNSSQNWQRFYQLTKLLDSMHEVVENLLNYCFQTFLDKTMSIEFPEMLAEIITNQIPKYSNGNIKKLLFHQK
3',5'-cyclic-AMP phosphodiesterase 4B (Homo sapiens), sequence (Q07343 whole entry, looked up): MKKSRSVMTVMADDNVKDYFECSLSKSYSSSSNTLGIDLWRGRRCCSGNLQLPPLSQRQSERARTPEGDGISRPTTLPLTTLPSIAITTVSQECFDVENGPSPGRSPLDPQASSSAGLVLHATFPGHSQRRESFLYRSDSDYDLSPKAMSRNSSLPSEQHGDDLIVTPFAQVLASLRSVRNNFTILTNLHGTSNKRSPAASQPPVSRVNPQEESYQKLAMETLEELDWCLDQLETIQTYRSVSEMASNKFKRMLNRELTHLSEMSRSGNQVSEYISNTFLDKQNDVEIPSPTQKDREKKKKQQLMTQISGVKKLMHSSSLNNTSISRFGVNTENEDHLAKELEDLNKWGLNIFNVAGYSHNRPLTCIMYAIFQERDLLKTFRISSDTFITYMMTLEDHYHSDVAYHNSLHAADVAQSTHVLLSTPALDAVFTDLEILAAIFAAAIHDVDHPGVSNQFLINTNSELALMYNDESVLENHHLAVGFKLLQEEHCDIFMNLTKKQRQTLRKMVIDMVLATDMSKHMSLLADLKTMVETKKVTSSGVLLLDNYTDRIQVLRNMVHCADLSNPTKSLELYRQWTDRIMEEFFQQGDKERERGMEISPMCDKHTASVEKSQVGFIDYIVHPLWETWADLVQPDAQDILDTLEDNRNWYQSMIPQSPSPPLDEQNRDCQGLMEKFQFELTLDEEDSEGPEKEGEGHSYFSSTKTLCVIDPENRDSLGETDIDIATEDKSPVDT
Lysosomal acid glucosylceramidase (Homo sapiens), sequence (P04062 whole entry, looked up): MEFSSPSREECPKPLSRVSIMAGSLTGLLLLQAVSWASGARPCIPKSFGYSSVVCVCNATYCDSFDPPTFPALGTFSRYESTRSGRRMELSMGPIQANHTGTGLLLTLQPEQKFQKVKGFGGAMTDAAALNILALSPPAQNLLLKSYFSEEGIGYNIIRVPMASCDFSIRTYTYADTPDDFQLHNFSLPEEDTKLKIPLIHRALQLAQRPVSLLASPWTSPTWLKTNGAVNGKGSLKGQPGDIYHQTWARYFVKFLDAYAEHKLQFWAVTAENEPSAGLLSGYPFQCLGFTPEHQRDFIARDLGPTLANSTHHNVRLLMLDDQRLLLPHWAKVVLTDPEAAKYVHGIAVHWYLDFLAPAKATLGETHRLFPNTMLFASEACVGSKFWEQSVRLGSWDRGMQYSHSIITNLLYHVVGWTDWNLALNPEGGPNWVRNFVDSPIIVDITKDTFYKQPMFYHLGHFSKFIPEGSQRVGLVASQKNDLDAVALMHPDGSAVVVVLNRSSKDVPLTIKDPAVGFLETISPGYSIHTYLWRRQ
Cytochrome P450 3A4 (Homo sapiens), sequence (P08684 whole entry, looked up): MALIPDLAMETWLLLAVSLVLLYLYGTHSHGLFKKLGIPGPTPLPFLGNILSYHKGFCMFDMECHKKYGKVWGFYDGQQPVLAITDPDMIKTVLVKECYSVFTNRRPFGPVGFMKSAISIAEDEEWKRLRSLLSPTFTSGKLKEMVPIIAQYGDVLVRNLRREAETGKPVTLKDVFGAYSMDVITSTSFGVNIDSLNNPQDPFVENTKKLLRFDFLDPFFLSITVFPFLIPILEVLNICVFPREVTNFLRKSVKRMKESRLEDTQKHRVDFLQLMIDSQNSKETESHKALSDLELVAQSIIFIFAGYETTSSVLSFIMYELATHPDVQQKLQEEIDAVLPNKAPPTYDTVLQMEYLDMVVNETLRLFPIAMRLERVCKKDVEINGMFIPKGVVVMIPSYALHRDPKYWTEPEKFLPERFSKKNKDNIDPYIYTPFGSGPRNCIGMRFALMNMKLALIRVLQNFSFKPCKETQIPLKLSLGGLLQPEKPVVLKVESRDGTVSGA
Cytochrome P450 2C19 (Homo sapiens), sequence (P33261 whole entry, looked up): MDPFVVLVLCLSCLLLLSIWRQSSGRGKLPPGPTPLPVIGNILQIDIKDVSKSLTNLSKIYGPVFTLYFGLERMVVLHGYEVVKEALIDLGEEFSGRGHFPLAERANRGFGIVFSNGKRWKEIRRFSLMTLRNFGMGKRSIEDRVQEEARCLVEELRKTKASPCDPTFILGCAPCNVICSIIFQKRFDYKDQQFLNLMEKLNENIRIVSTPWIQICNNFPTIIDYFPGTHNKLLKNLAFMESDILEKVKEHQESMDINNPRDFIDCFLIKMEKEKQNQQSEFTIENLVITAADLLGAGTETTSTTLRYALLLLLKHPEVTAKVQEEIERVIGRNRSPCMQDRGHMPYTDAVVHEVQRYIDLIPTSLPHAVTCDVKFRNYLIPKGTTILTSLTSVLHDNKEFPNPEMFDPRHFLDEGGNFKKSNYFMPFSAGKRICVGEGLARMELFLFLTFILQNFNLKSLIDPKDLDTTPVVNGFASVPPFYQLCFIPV
Cytochrome P450 2C9 (Homo sapiens), sequence (P11712 whole entry, looked up): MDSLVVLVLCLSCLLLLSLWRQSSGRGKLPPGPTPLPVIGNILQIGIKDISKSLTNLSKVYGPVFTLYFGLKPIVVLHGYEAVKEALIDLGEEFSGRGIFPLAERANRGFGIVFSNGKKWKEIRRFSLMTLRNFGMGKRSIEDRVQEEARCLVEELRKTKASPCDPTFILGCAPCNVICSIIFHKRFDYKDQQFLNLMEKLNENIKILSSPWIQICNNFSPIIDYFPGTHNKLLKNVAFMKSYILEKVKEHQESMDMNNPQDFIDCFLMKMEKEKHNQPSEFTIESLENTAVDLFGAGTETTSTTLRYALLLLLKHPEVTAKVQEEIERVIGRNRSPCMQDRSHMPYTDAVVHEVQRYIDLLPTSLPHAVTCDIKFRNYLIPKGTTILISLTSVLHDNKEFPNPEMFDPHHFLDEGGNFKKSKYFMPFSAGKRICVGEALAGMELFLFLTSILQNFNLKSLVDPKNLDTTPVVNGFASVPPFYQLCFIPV

Compound | Potency [1] [µM] | activity change, negative = inhibition [2] [%] | Potency [3] | activity change, negative = inhibition [4] [%] | activity, negative = inhibition [5] [%] | Potency [6] [µM] | Potency [7] [µM] | Potency [8] | Potency [9] | Potency [10] | Potency [11] | Potency [12] | Potency [13] | outcome [14] | Potency [15] | activation [13] [%] | outcome [16]
COc1ccc(Oc2ncc3nc(-c4cccs4)c(=O)n(C)c3n2)cc1 | > 11.4 | 18.3 | 3.16 µM (active) | 28.2 | 27.9 | > 9.22 | > 46 | inactive | inactive | 3.16 µM (active) | 3.98 µM (active) | inactive | 3.16 µM (active) | inactive |  |  | 
Cc1nc2cnc(Nc3ccccc3)nc2n(Cc2cccs2)c1=O | > 11.4 | 6.83 | 1.58 µM (active) | 31.1 | 10.1 | > 9.22 | > 46 | inactive | inactive |  | 7.94 µM (active) | inactive |  | inactive |  |  | 
Cc1nc2cnc(Oc3ccccc3)nc2n(-c2ccccc2)c1=O | > 11.4 | -7.96 | 10 µM (active) | 9.01 | -3.48 | > 9.22 | > 46 | inactive | inactive |  |  | inactive |  | inactive |  |  | 
Cn1c(=O)c(-c2cccc(Cl)c2)nc2cncnc21 | > 11.4 | -7.56 | 0.501 µM (active) | -2.65 | -10.2 | > 9.22 | > 46 | inactive | inactive |  |  |  |  | inactive |  |  | 
O=c1cnc2cnc(N3CCOCC3)nc2n1Cc1ccc(F)cc1 | > 11.4 | -5.88 | 3.98 µM (active) | -6.28 | 6.58 | > 9.22 | > 46 | inactive | inactive |  |  | inactive |  | inactive | 3.98 µM (active) |  | 
COCCn1c(=O)c(-c2ccc(Cl)cc2)nc2cncnc21 | > 11.4 | -10.8 | 0.2 µM (active) | 9.96 | 1.43 | > 9.22 | > 46 | inactive | inactive |  |  | inactive |  | inactive |  |  | 
COc1ncc2ncc(=O)n(Cc3ccc(F)cc3)c2n1 | > 11.4 | -11.8 | 12.6 µM (active) | -5.96 | -7.56 | > 9.22 | > 46 | inactive | inactive |  |  | inactive |  | inactive | 7.94 µM (active) |  | 
COc1ccc(Oc2ncc3nc(-c4ccc(Cl)cc4)c(=O)n(C)c3n2)cc1 | > 11.4 | -22.1 | 0.631 µM (active) | -2.12 | -5.79 | > 9.22 | > 46 | inactive | inactive |  |  | inactive |  | inactive |  |  | 
O=c1c(CCc2ccccc2)nc2cncnc2n1-c1ccccc1 | > 11.4 | -24.4 | 15.8 µM (active) | -14 | -17.6 | > 9.22 | > 46 | inactive |  |  |  | inactive |  | inactive |  |  | 
COc1ccc(-n2c(=O)c(-c3ccc(Cl)cc3)nc3cncnc32)cc1 | > 11.4 | -19.6 | 5.01 µM (active) | -2.56 | -6.47 | > 9.22 | > 46 | inactive |  |  |  | inactive |  | inactive |  |  | 
CN1CCN(c2ccnc(-c3cccc(NS(C)(=O)=O)c3)n2)CC1 | > 11.4 | -6.86 | 12.6 µM (active) | -9.78 | 7.5 | > 46 | > 46 | inactive | inactive |  |  | inactive |  | inactive |  | 0.356 | inactive
COCC(=O)N1CCC2(CCCN(Cc3nccs3)C2)CC1 | > 11.4 | -21.8 | inactive | -25.4 | -1.77 |  | > 46 | inactive | inactive |  |  |  |  | inactive |  |  | 
Cc1noc(C)c1C(=O)N1CCC2(CCN(Cc3nccs3)CC2)CC1 | > 11.4 | 11.4 | 12.6 µM (active) | -0.611 | 11.5 |  | > 46 | inactive | inactive |  |  |  |  | inactive |  |  | 
COCC(=O)N1CCC2(CCCN(C(=O)Nc3ccccc3)C2)CC1 | > 11.4 | -1.58 | inactive | 13.8 | 3.14 |  | > 46 | inactive | inactive |  |  |  |  | inactive |  |  | 
O=c1c(-c2ccccc2)nc2cncnc2n1Cc1ccccc1Cl | > 11.4 | 1.43 | 2 µM (active) | -6.41 | 5.03 |  | > 46 | inactive |  |  |  |  |  | inactive |  |  | 
